Data as given in the supplement of paper PMC6555819.

What was measured:
Assay in all cases: PBM binding z-score (relative to random genomic background probes); higher = stronger binding; sequences stand for … in GC…GCGATTGACAGCGTAGAATGAAGG
[1] = system: PPARg:RXRa DBDmut IVT, anti-RXR (DBD mutation: RXRa K156A/R161A, NR concentration 270 nM, RXRa partner concentration 90 nM)
Method in brief: (§1)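 Custom Agilent 4×180K protein-binding microarrays carried double-stranded probes, each with a 34-nt variable region. These regions held direct-repeat seeds, single-nucleotide variants, half-site ablations and random human genomic background sequences. Ligand-free nuclear receptor dimers were incubated on the arrays for 1 h, antibodies against each partner (one per run) detected binding, and scanned fluorescence was regression-normalized. Binding z-scores take the random background probes as reference.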

[2] = system: PPARg:RXRa IVT, anti-PPARg (NR concentration 270 nM, RXRa partner concentration 90 nM)
Method in brief: as §1

[3] = system: PPARg DBDmut:RXRa IVT, anti-PPARg (DBD mutation: PPARg1 K132A/R137A, NR concentration 270 nM, RXRa partner concentration 90 nM)
Method in brief: as §1

[4] = system: PPARg DBDmut IVT, anti-PPARg (DBD mutation: PPARg1 K132A/R137A, NR concentration 270 nM)
Method in brief: as §1

[5] = system: PPARg homodimer (NR concentration 180 nM)
Method in brief: as §1

[6] = system: PXR:RXRa (NR concentration 270 nM, RXRa partner concentration 90 nM)
Method in brief: as §1

[7] = system: PXR homodimer (NR concentration 270 nM)
Method in brief: as §1

[8] = system: RARa:RXR (NR concentration 270 nM, RXRa partner concentration 90 nM)
Method in brief: as §1

[9] = system: RARa homodimer (NR concentration 270 nM)
Method in brief: as §1

[10] = system: RARb:RXRa (NR concentration 270 nM, RXRa partner concentration 90 nM)
Method in brief: as §1

[11] = system: RARb homodimer (NR concentration 270 nM)
Method in brief: as §1

[12] = system: RARg:RXRa (NR concentration 270 nM, RXRa partner concentration 90 nM)
Method in brief: as §1

[13] = system: RARg homodimer (NR concentration 270 nM)
Method in brief: as §1

[14] = system: RXRa DBDmut IVT, anti-RXR (DBD mutation: RXRa K156A/R161A, NR concentration 90 nM)
Method in brief: as §1

[15] = system: RXRa homodimer (NR concentration 180 nM)
Method in brief: as §1

[16] = system: THRa:RXRa (NR concentration 90 nM, RXRa partner concentration 90 nM)
Method in brief: as §1

[17] = system: THRa homodimer (NR concentration 90 nM)
Method in brief: as §1

[18] = system: VDR:RXRa (NR concentration 270 nM, RXRa partner concentration 90 nM)
Method in brief: as §1

[19] = system: VDR homodimer (NR concentration 270 nM)
Method in brief: as §1

Sequence	PBM binding z-score [1]	PBM binding z-score [2]	PBM binding z-score [3]	PBM binding z-score [4]	PBM binding z-score [5]	PBM binding z-score [6]	PBM binding z-score [7]	PBM binding z-score [8]	PBM binding z-score [9]	PBM binding z-score [10]	PBM binding z-score [11]	PBM binding z-score [12]	PBM binding z-score [13]	PBM binding z-score [14]	PBM binding z-score [15]	PBM binding z-score [16]	PBM binding z-score [17]	PBM binding z-score [18]	PBM binding z-score [19]
CAAACTAGGTCAAGATGTCAAAGTCCGCTTCCCG	8.4	8.48	2.81	1.01	2.29	1.86	-0.0603	3.02	0.666	4.12	3.53	4.72	5.27	1.76	3.43	2.86	1.04	2.2	0.881
TCTCGGAGGACACGAAGGTCAGAGGTTTCCAGAG	1.38	1.27	-0.769	-0.978	1.73	2.39	1.24	2.75	0.0674	3.42	4.01	3.24	3.9	0.797	2.29	3.07	1.17	2.59	1.73
AATGCAGGGTCACTAGGCCAGAGTAGGTACGAAT	4.1	5.62	1.45	0.273	2.1	3.26	0.127	4.25	0.109	4.13	3.32	5.29	4.82	2.75	5.37	3.27	0.736	4.04	2.33
ACTATTAGTTGACTTGGGGCAACCGATACGACGC	0.684	0.607	1.18	1.45	0.367	0.156	0.385	0.245	0.466	0.789	0.856	0.552	0.701	0.839	0.366	1.29	0.534	0.274	0.357
ATATGTAGGGTATCGGGTCATTCAGTTTGCGCAT	6.53	6.58	2.46	2.33	2.08	3.66	7.07	2.95	0.891	2.09	2.99	2.43	1.97	1.43	2.76	3.07	2.69	5.05	3.81
GCTATTAGTTGAAAGGGCAACCGTATGATTCTCG	0.503	1.17	0.375	0.271	1.91	1	0.322	1.49	0.819	2.11	2.21	1.41	1.14	1.01	1.43	0.799	-0.237	0.653	0.306
TCTAGTTGGTCACGGAGGTCATACACGACGGGTA	2.41	3.69	1.98	1.06	2.96	4.57	2.33	4.38	1.78	3.59	4.18	4.45	4.21	1.16	4.65	3.5	2.17		3.53
TTACCAAGGTGTAGGTCGTTGATCCCTCTGTAGA	-0.191	0.759	-0.595	0.0644	0.0452	0.444	-0.501	0.688	-0.329	0.379	0.426	0.051	-0.436	-0.0196	0.497	0.442	0.121	0.256	0.0922
GCTTACGGGTCACAGGTTATAGCATGAATAGAAT	4.72	5.4	2.51	1.47	1.81	3.52	-0.0291	4.84	0.515	4.03	2.95	5.09	4.66	2.03	5.84	2.86	0.315	3.9	0.608
AGAATGAGGTTATTAAGATCAGGGGATTGCGGTC	2.94	2.52	0.849	0.535	0.326	1.14	0.713	1.15	0.826	1.34	0.919	1.03	0.573	1.97	1.49	2	0.811	2.36	1.35
TCTATTAGTTGAAGTGCAACCGACGAGTCCGTTT	2.28	0.306	0.956	1	0.829	0.982	1.24	0.832	0.781	0.825	0.42	0.379	0.172	1.58	0.754	0.107	0.145	1.22	1.83
CCTCGGAGGACAACAGTAGGTCAGAGCTGCCAGA	1.42	2.02	-1.19	-2.12	0.785	0.462	-0.203	0.798	-0.275	2.05	2.54	1.94	2.24	0.271	0.593	1.67	0.256	0.152	-0.109
GCTCGGAGGACAAGGTCAGAGCATTGTCCGTAGA	-0.234	0.996	-1.46	-0.733	0.964	1.69	-0.0134	2.26	-0.974	3.38	3.1	3.37	3.72	0.0327	2.61	2.87	1.51	1.5	0.838
TAGCCTAGGTCATTCAGGGGACAGTATAGAAAGC	2.17	3.28	0.412	0.909	1.58	2.58	0.0541	3.72	0.228	4.09	3.89	6.43	4.2	2.35	2.9	3.75	1.54	3.56	1.66
TCGAGTAGCTTACCAATGGGGCATTCAGCTTTCT	1.07	-0.175	-1.01	-0.741	-0.629	-0.456	-1.19	-0.333	-1.4	-0.426	-0.454	-0.745	-0.826	0.345	-0.307	-1.44	-0.855	-0.487	-0.692
CCGACTGGGGCAGAAGGTTACCATAAGCCAGCCC	1.61	1.92	-0.993	-1.69	0.826	0.166	0.188	0.736	-0.0153	1.25	1.53	1.14	0.806	-0.593	1.04	0.31	-0.571	-0.302	0.083
CCTCGGAGGACAGAAGGTCAGAGCCGTCCGCTTT	0.172	-0.13	-1.85	-1.98	1.7	1.78	-0.366	2.37	0.4	3.24	3.64	3.4	3.1	0.361	2	2.33	0.0553	0.934	-0.0393
CGAACTAGGTGAGAACAGGACAGTGAAGGATGAT	6.37	5.97	0.979	0.431	0.246	0.0752	0.241	0.486	0.275	0.285	0.34	0.567	0.579	0.0565	0.458	1.21	0.0768	-0.123	0.286
TCTATTAGTTGATTAGGCCAACCGAAACAGCGGA	2.31	0.958	0.847	0.784	1.2	0.477	0.547	0.834	1.24	0.707	0.54	0.339	0.554	1.35	0.635	0.691	0.713	0.618	0.253
CCTACTGGGCCACGGAAGGTCATTGATTCAGTGA	4.56	5.51	-0.609	-0.824	1.7	3.57	0.303	3.15	0.0822	3	3.78	2.93	2.38	-0.515	2.57	3.67	0.727	2.83	1.2
ACAGACAGGTTAGTGAAGGTAACTCAGCTGGACG	0.174	0.407	0.284	0.465	0.573	-0.0921	-0.25	0.306	0.0654	0.755	0.435	0.363	0.773	-0.188	0.511	2.2	-0.138	-0.0325	-0.0977
TAGCCTAGGTCCTGCGGGCCAGTATAGTGTCGGC	-1.61	-0.181	-1.11	-0.969	-1.72	-0.971	-1.03	-0.898	-1.52	-0.954	-0.744	-0.626	-0.818	-1.46	-0.822	-1.56	-0.966		-0.992
CCTACTAGGCCATCAGGTCATTGATATCAACGTT	6.04	5.32	0.857	0.291	1.87	2.04	1.66	2.59	1.47	2.45	3.07	2.45	2.56	1.43	1.71	3.32	3.28	2.26	2.51
ATCGAAAGGTCGTGAGGTGAGTAGACAGAAAGGC	0.467	2.39	0.658	0.706	1.44	3.07	0.328	4.15	0.372	3.9	2.99	4.61	3.94	1.15	5.39	3.28	1.3	3.35	0.659
TTACCAAGGTGAGCTGAGGTCGTGGATCCAACTC	1.07	2.05	-0.299	-0.109	-0.369	3.77	-0.246	2.49	-0.727	1.94	1.97	1.47	0.791	-0.207	1.82	4.83	2.55	3.37	0.927
TAGCCCAGGTCATTCAGGGGCCAGTATAGAAAGC	0.643	2.16	-0.0273	0.498	2.32	3.28	0.378	3.94	0.0689	3.67	3.34	6.39	4.29	2.4	3.39	3.71	1.48	3.65	2
ATGTGTAGGTTAGCTGGGGTCATTCAGACTAGGC	2.74	3.09	1.93	2.25	3.23	6.41	5.39	6.36	2.17	3.25	3.72	4.37	3.19	2.08	5.51	5.15	3.53		5.92
CGAACTAGGTCATCCAGGACAATGAATACATTGA	7.89	8.42	3.32	1.7	1.95	2.1	2.1	2.31	0.706	3.87	2.68	3.81	4.59	2.36	2.73	3.81	2.22	4.99	2.27
GGAACGAGGGCAAAGATGATAGCATCTGTCGACG	3.87	3.02	-0.58	0.0962	0.289	0.215	-0.309	0.189	-0.373	1.98	0.55	1.1	1.59	2.33	1.02	0.506	-0.734		0.578
TAGCCTAGGACATGGGCCAGTATACCACGCGAAC	-1.18	-0.594	-0.263	-0.978	-0.814	-0.387	-0.477	-0.815	-0.515	0.0238	-0.0727	-0.00552	0.0243	-0.981	-0.0222	0.476	0.11		-0.526
